Data from PubChem BioAssay (NCI).
The panel holds about 79,000 compounds, 15% with a hit somewhere; the sample as a whole holds those more often. Unmarked numbers belong to inactive results. Activity calls are given as the source filed them. Rule as the data show it: active = growth inhibition above about 70%; inactive = the rest.

How the values were obtained:
[1] = NCI Yeast Anticancer Drug Screen. Data for the rad50 strain (AID 155);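 also: 0% = growth of vehicle-only cultures of the same strain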; details: S. cerevisiae rad50 strain growth inhibition; at 50.0 µM; active compounds read high
Method in brief: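 Genetically altered yeast (DNA repair pathway); compound treatment; growth inhibition vs vehicle ctrl.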

[2] = NCI Yeast Anticancer Drug Screen. Data for the mec2-1 strain (AID 157); details: S. cerevisiae mec2-1 strain, at 50.0 µM, active compounds read high
Method in brief: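 Strain: mec2-1 (DNA repair/cell cycle alteration). Compound exposure, then growth measured; inhibition expressed relative to vehicle.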

[3] = NCI Yeast Anticancer Drug Screen. Data for the sgs1 mgt1 strain (AID 161);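 also: 0% = growth of cultures given vehicle only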; details: S. cerevisiae sgs1 mgt1 strain, at 50.0 µM, active compounds read high
Method in brief: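 Mutant yeast exposed to compound; growth scored against vehicle-only wells.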

[4] = NCI Yeast Anticancer Drug Screen. Data for the cln2 rad14 strain (AID 165);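 also: 0% = growth equal to vehicle treated cultures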; details: S. cerevisiae cln2 rad14 strain, at 50.0 µM, active compounds read high
Method in brief: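 Compounds are applied to the cln2 rad14 yeast strain, and growth is then compared with that of vehicle-treated cultures to give inhibition.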

[5] = NCI Yeast Anticancer Drug Screen. Data for the bub3 strain (AID 167); details: S. cerevisiae bub3 mutant strain, at 50.0 µM, active compounds read high
Method in brief: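 Yeast carrying a defined mutation is treated with each compound, and growth is compared with that of vehicle-exposed cells to give inhibition.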

[6] = NCI Yeast Anticancer Drug Screen. Data for the mlh1 rad18 strain (AID 175); details: S. cerevisiae mlh1 rad18 strain growth inhibition; at 50.0 µM; active compounds read high
Method in brief: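 Read-out is yeast growth inhibition, calculated against vehicle-only controls. The compound was applied to a strain engineered with DNA damage repair alterations.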

SMILES | growth inhibition [1] | growth inhibition [2] | growth inhibition [3] | growth inhibition [4] | growth inhibition [5] | growth inhibition [6]
C=C1CCC23CC(CC[C@@H]2[C@@]12C[C@@H](c1ccoc1)OC2=O)OC3=O (some centres not stated) | 2.6% | -12.6% | -8.6% | -5.1% | 5.35% | 1.8%
NC(=O)C1(c2cccs2)CCCC1 | 4.9% | 3.4% | 6.5% | -26.1% | -12.3% | 26.2%
O=C(Nc1ccc(Cl)cc1)Nc1nnc2nc(CC(=O)c3ccccc3)c(=O)[nH]n12 | 15.7% | 1.1% | 11.9% | -19% | -21.9% | 1.1%
COc1ccc(C(C)S(=O)(=O)c2ccccc2)cc1OC (configuration not stated) | 6.2% | 8.8% | -2.9% | -5.9% | 6.1% | 5.5%
COc1cc2c[n+](C)c3c4ccccc4ccc3c2cc1OC | 40.4% | 55.2% | 18.9% | 2.75% | 22.2% | 38.5%
NCc1ccc2ccc3ccccc3c2c1 | 11.1% | -0.95% | -1.35% | 11.2% | -4.45% | 19.7%
O=C(NNC(=S)Nc1ccc(S(=O)(=O)N2CCCCC2)cc1)c1ccncc1 | 5.25% | 11.1% | 33.5% | 4.2% | 33% | 46%
S=C=NC12CC3CC(CC(C3)C1)C2 | -2% | 0.6% | 0.65% | 15.1% | -4.05% | -15.5%
COC(=O)c1cc(C(c2cc(C)c(O)c(C(=O)OC)c2)c2cc(C)c(O)c(C(=O)OC)c2)cc(C)c1O | -6.9% | 10.6% | -4.4% | -6.2% | -0.3% | 3.9%
COC(=O)c1nc2c3c(cccc3c1C(=O)OC)Nc1ccccc1-2 | -3.2% | 9.65% | 0.35% | 28.5% | 19.4% | -39.4%
ClC1CC[N-]CC1.ClC1CC[N-]CC1.O=C(O)CC(=O)O.[Pt+2] | 53.2% | 55.4% | 68.5% | -23.4% | 23.4% | 45.5%
Cn1cnc([N+](=O)[O-])c1Cl | 43.4% | -3.6% | -2.2% | -7.55% | 19.2% | -1.1%
Cc1[nH]ccc(=O)c1OC(=O)C12CC3CC(CC(C3)C1)C2 | 15.8% | 16.6% | 36% | 19.2% | 2.7% | 23%
CN(CCO)CC(O)Cn1cnc2c(N)ncnc21 (configuration not stated) | -12.5% | -17.8% | -31.5% | 10.7% | -19.4% | 19.8%
C=C(C)CC1CN2CCc3cc(OC)c(OC)cc3C2CC1=O (configuration not stated) | 25.3% | 6.85% | 24.8% | 18.8% | 43.6% | 26.6%
CCCCCCCCOC(=O)C1(O)CCCCC1 | 14.6% | 28.4% | 16.1% | 4.2% | 17.6% | 36.1%
Clc1ccc(N=CNc2ccc(Cl)cc2)cc1 | -10.2% | -2.85% | -6.55% | -14.2% | 43.2% | -2.35%
CCCC1C(CC)C(NC)C(C#N)(C#N)C1(C#N)C#N (configuration not stated) | 7.05% | 38.9% | 8.95% | 26.3% | 8.3% | 7.25%
BrC1=C(c2ccccc2)C2CCCCC2C1(Br)c1ccccc1 (configuration not stated) | 96.2% (active) | 97.1% (active) | 97.8% (active) | 96.9% (active) | 96.8% (active) | 98% (active)
O=CC(C(=O)c1ccccc1[N+](=O)[O-])c1ccccc1 (configuration not stated) | 9.6% | 5.7% | 15.9% | 15.8% | 13.7% | 13.4%
CCCCC1(C(=O)NC(=Nc2ccccc2)Nc2ccccc2)CCOC1=O (configuration not stated) | 4.3% | 8.15% | -2.55% | -11.9% | -2.95% | 4.9%

SMILES | growth inhibition [1] | growth inhibition [2] | growth inhibition [3] | growth inhibition [4] | growth inhibition [5] | growth inhibition [6]
N#CC1CNC(N)NC1N (configuration not stated) | -0.1% | 4.8% | -8.05% | -7.95% | 7.35% | 1.65%
C=CCN(N=O)C(=O)NCCCCC(NC(C)=O)C(=O)NCc1ccccc1 (configuration not stated) | -10.2% | -22.6% | -21.9% | -6.3% | 5.1% | -14%
CN1N=C(c2ccccc2O)/C(=C/c2c(-c3ccccc3O)[nH]n(C)c2=O)C1=O | 6.85% | -0.55% | -6.1% | 0.75% | 4.6% | 31.9%
O=C(NCCc1c[nH]c2ccccc12)C1CC1 | -40% | 16.6% | -14.8% | -32.2% | 7.05% | -25.9%
O=c1[nH][nH]c(=O)c2c1nc(SCCc1ccccc1)n2Cc1ccccc1 | 26.4% | 4.55% | 11.7% | 19.4% | 1.8% | 14.8%
O=C(O)C(Cc1ccsc1)C(=O)O | -10.1% | 1.1% | -6.6% | -17% | -6.45% | 12.4%
CC(=O)N/N=C/c1ccc(C)cc1 | 6.6% | -1.3% | -11.1% | -0.9% | -11.8% | 1.75%
Cc1ccccc1/C=C1/N=C(c2ccccc2)OC1=O | -27.3% | -17.4% | -19.7% | 0.9% | -14.4% | -6.85%
CN(C)c1cccc2c1C(=O)C=CC21c2ccc(N(C)C)c3c(N(C)C)ccc(c23)C(c2ccccc2)C1c1ccccc1 (configuration not stated) | -6.15% | -11.4% | -4.55% | -27.3% | -31.6% | -8.75%
CCCO/N=[N+](\[O-])N(CC)CC | -7.7% | -17.4% | 7.5% | 13.8% | -0.8% | -1.45%
O=S(=O)(O)c1cc2nonc2c2ccccc12 | 2.75% | -0.85% | 12.9% | 9.25% | 0.9% | -2.6%
O=C1CCCC/C(=C/c2ccccc2)N1 | 4.45% | -7.2% | -6.7% | 12.8% | -21.8% | 7.85%
O=C(O)c1cc2cc(Br)ccc2c(Br)c1O | -3.75% | -25.7% | -8% | -71.3% | -24.2% | -3.85%
COC(=O)c1ccccc1/C=C1\SC(=S)NC1=O | -1.6% | 6.3% | 17.9% | -9.85% | -4.95% | -0.7%
CCOC(=O)c1ccc(NCC2CNc3ccccc3N2)cc1 (configuration not stated) | 36.2% | -11.2% | 17.7% | -8.35% | 23.2% | 18.2%
CCOC(=O)/C(=C\c1cccc(F)c1)C(C)=O | 20.6% | 15.3% | 7.05% | -4.9% | 13.7% | 41.5%
O=C1CSC(c2ccc(F)cc2)N1c1nncs1 (configuration not stated) | 5.2% | 3.65% | 9.7% | 3.6% | 31.6% | 7.45%
N#C/C(N)=C(/C#N)N=Cc1ccccc1 | 15.9% | 21.3% | 8.4% | -64.4% | 7.2% | 18.9%
O=C(Nc1cccc(Cl)c1Cl)Oc1cccc2ccccc12 | 21.4% | 5.15% | 12.4% | 8.65% | 24.5% | 16.4%
C=CCNC(=O)ON1C(=O)CCC1=O | -19.8% | 3.05% | -35.6% | -8.65% | -22.9% | -39.5%
O=C(CC1C(=O)Nc2ccccc2S1=O)Nc1ccc(Cl)cc1 (configuration not stated) | 41.9% | 38% | 59.8% | 18.4% | 48% | 56.3%
